# Bioassay records deposited in PubChem by National Center for Advancing Translational Sciences (NCATS).
# IL-1B inflam inh – inhibitors of inflammasome signaling (IL-1 beta secretion). AID 743279. 360,000 compounds, 4.7% hits. THP-1 LPS/ATP IL-1B secretion, AlphaLISA, 16 h; hits give low values. activity change, % at 57.5 µM; in the data active = activity change below about -50%; inconclusive = mostly about -30% to -49%
#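 THP-1 cells pretreated 1 hr with compounds (up to 57.5 uM final), then stimulated with LPS (250 ng/mL final) plus ATP (1.25 mM final); secreted IL-1B measured by AlphaLISA after 16 hr, decreased signal indicating inhibition.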
# HT1080-NT tox – kills 2HG-producing HT-1080-NT fibrosarcoma cells | HT-1080-NT fibrosarcoma viability, CellTiter-Glo ATP luminescence, 48 h | Potency, µM (doses to about 46.1 µM), hits mostly cytotoxic | 360,000 compounds, 1.6% hits;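 also: NT is the 2HG producing partner of a matched IDH1 knockdown line; nearly all actives have a fitted effect of over 55% in size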
#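 Viability by CellTiter-Glo luminescence after 48 h compound exposure at 37C of HT-1080-NT cells (750/well, RPMI, 5% FBS). % activity scaled between DMSO wells and medium-only wells, then curve-fitted and categorized by curve class.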
# DT40 TDP1 CPT – growth inhibition of DT40 Tdp1-/-;hTDP1 cells with camptothecin (screen for TDP1 inhibitors) | Potency, µM (series often up to 46.2 µM), actives largely listed as inhibitors | 420,000 compounds, 12% hits | chicken DT40 Tdp1-/-;hTDP1 cells + 20 nM CPT, ATP luminescence, 48 h; also: nearly all actives have a fitted effect of over 55% in size
#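 Chicken DT40 Tdp1-/- cells stably complemented with human TDP1 were seeded at 400 cells/well in medium containing 20 nM camptothecin, exposed to pin-transferred compounds, and grown at 37 °C for at least 48 hr. Viability was read as ATP luminescence.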
# DT40 TDP1 no CPT – qHTS for Inhibitors of human tyrosyl-DNA phosphodiesterase 1 (TDP1): qHTS in cells in absence of CPT; DT40 Tdp1-/- hTDP1 cells, no CPT, ATP luminescence, 48 h; Potency, µM (highest dose often 46.2 µM), hits mostly inhibitors; 420,000 compounds, 15% hits; AID 686978, 2013; also: nearly all actives have a fitted effect of over 55% in size
#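 Camptothecin absent (DMSO only). Human TDP1-complemented DT40 knockout cells, 400 cells/well, 37 °C for minimum 48 hr; ATP measured via CellTiter-Glo, 30 min dark incubation, luminescence.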
# HT1080 IDH1KD tx – toxicity to HT-1080 IDH1 knockdown cells (counter line) | HT-1080 IDH1 knockdown viability, ATP luminescence, 48 h | Potency, µM (titrated, usually from 46.1 µM), usual class: cytotoxic | 360,000 compounds, 2% hits | AID 686971
#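 Viability of IDH1-knockdown HT-1080 fibrosarcoma cells was assessed by CellTiter-Glo after 48 h at 37 °C with titrated compound; concentration-effect curves were classified by fit quality and response size.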
# ALOX12 inh – ALOX12 (human) lipoxygenase inhibition. purified 12hLO, xylenol orange hydroperoxide absorbance. 580,000 compounds, 1.1% hits. P18054. Potency, µM (series often up to 108 µM), actives largely listed as inhibitors
# Target sequence (P18054 whole entry, looked up): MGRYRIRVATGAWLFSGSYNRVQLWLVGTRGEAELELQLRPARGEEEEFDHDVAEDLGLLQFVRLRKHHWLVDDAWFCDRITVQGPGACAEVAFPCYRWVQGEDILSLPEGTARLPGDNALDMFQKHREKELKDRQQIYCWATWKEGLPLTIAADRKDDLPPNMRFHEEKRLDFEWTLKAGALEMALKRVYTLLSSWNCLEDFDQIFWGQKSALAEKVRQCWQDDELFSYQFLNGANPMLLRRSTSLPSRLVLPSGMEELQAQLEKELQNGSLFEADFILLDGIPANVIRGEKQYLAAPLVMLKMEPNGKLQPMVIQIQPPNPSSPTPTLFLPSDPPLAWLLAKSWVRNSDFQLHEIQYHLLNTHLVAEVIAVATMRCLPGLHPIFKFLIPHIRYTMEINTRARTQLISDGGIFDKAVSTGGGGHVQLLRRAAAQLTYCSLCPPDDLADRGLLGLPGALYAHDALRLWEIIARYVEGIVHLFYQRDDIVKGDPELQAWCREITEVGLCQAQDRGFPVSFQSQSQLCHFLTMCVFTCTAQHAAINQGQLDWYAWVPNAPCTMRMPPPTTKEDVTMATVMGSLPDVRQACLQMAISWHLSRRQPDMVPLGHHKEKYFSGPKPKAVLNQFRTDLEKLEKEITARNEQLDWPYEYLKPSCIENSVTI
#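 Purified human 12hLO at 150 nM in 25 mM Hepes, 0.01% Triton X-100, pH 7.0, preincubated 15 min at room temperature with compound. Reaction started with 40 uM arachidonic acid, 30 min at room temperature. Hydroperoxide measured by Fe-xylenol orange, 573/405 nm absorbance ratio.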
# Hits are given with their value; - = inactive; ? = inconclusive; . = no result shown; [ ] = dose if it differs, or a comment. The sample as a whole holds a higher share of hits than the screen did. Unless noted, calls follow the shape of the dose curve; as a rule, active = well fitted curve in the direction sought with a large enough effect; inconclusive = small, poorly fitted or top-dose-only effect, or another doubt; inactive = no such curve, though single readings can be large; an effect the other way counts as inactive or inconclusive.
SMILES,IL-1B inflam inh,HT1080-NT tox,DT40 TDP1 CPT,DT40 TDP1 no CPT,HT1080 IDH1KD tx,ALOX12 inh
Cc1ccccc1C(=O)Nc1c(C(=O)N2CCN(Cc3ccccc3)CC2)oc2ccccc12,.,.,.,.,.,-
COc1ccc(Cn2c(-c3ccc(C)cc3)nc3c(c(=O)c4ccccc4n3C)c2=O)cc1,-,?,14.6µM,?,?,-
CC(=O)Nc1ccc(S(=O)(=O)N2CCN(c3cc(C(F)(F)F)ccn3)CC2)cc1,-,-,18µM,16µM,-,-
CCOC(=O)c1c(CN(C)C)n(C)c2c(O)c(N=NC(N)=O)c3ccc(Br)cc3c12,-,-,?,15µM,?,?
Cc1ccc(CCNC(=O)c2ccc(CS(=O)(=O)c3ccc(Cl)cc3)o2)cc1,.,.,-,-,.,-
c1ccc(-c2ccnc3nc(-c4cccs4)nn23)cc1,.,.,.,.,.,-
CC(=O)c1ccc(N2CCN(C(=O)C3CCN(S(=O)(=O)c4ccc(Br)s4)CC3)CC2)cc1,.,.,?,16µM,.,-
COc1ccccc1C/C(N)=N/OC(=O)/C=C/c1ccccc1,-56,?,?,-,?,-
COc1ccccc1CNc1ncnc2ccc(-c3cccc(NS(C)(=O)=O)c3)cc12,.,.,1.6µM,1.5µM,.,-
O=C(Nc1ccccc1F)c1ccc(Cn2nc(N3CCN(c4ccccc4)CC3)ccc2=O)o1,.,.,23.1µM,14.6µM,.,44.7µM
Clc1ccc(-c2noc(CSc3nnc(Cc4cccs4)n3-c3ccccc3)n2)cc1,-,-,?,?,-,-
Cc1nn(C)c(C)c1CCN(C)C(=O)[C@H]1CN(Cc2ccccc2)C[C@H]1C(=O)O,.,.,.,.,.,-
CCOC(=O)c1cnc2cc(F)c(F)cc2c1N1CCN(C)CC1,.,.,.,.,.,-
COc1cc2sc3ccc(-c4ccc(N(C)C)nc4)cc3c(=O)c2cc1OC,-,-,5.8µM,5.8µM,-,-
CCS(=O)(=O)c1ccc(OC)c(N=Nc2ccc(O)c3ncccc23)c1,-,?,?,?,8.2µM,?
COC(=O)C1=C(N)N(c2ccccc2C(F)(F)F)C2=C(C(=O)CC(C)(C)C2)C1c1cccnc1 (stereo not drawn),.,.,.,.,.,-
O=C(NCC1CCCN(C(=O)N2CCCC2)C1)c1ccc(-c2ccccc2)cc1 (stereo not drawn),.,.,.,.,.,-
CCCCNCCOCCOc1ccccc1-c1ccccc1,?,-,23µM,29µM,-,?
Cc1ccc(S(=O)(=O)Cc2nc(-c3ccc(C(=O)NCCCN4CCOCC4)cc3)oc2C)cc1,.,.,.,.,.,-
O=C(CCCC(=O)N1CCN(c2ccc([N+](=O)[O-])cc2)CC1)c1ccccc1,?,-,?,10.3µM,-,-
COc1ccc(OCC(=O)NNc2c3ccccc3nc3ccccc23)cc1,-51.0,-,23.1µM,20.6µM,?,-
CCc1noc(-c2ccn3c(CNC(=O)CCc4ccccc4)nnc3c2)n1,.,.,.,.,.,-
Cc1cc(C(=O)CSc2nncs2)c(C)n1Cc1ccco1,-,-,-,12µM,-,-
O=C(c1ccccc1)N1Cc2ccccc2CC2(CCN(Cc3ccc(O)cc3)CC2)C1,.,.,.,.,.,-[6.33 µM]
Cc1nnsc1C(=O)Nc1ccc(S(=O)(=O)N2CCC(C)CC2)cc1,-55,-,?,10µM,-,-
SMILES,IL-1B inflam inh,HT1080-NT tox,DT40 TDP1 CPT,DT40 TDP1 no CPT,HT1080 IDH1KD tx,ALOX12 inh
CC(=O)NCCc1nc2ccccc2n1CCOc1ccccc1C,-,-,?,?,-,-
Cc1c(N=Nc2ccc(O)cc2)c(=O)n(-c2ccccc2)n1C,-,-,-,-,-,-
COc1ccccc1Nc1cc(C(=O)NCCCN(C)c2ccccc2)c2ccccc2n1,.,.,?,?,.,-
CCCOc1ccccc1C1CC(=O)NC2=C1C(=O)CCC2 (stereo not drawn),-,12µM,4.1µM,4.1µM,8.2µM,-
Cc1ccc(NC(=O)CN2C(=O)COc3ccc(S(=O)(=O)N4CCCCC4)cc32)cc1Cl,.,.,?,?,.,-
C=CCn1c(C)cc(C(=O)CSc2nnc(NC(C)C)s2)c1C,-,-,?,?,-,-
CC(C)NC(=O)Nc1ccc2c(c1)C(=O)N([C@H](C)CO)C[C@H](C)[C@@H](CN(C)Cc1ccc3c(c1)OCO3)OCCCC[C@@H](C)O2,-,-,-,-,-,-
COc1cc(C(=O)NCc2ccc(C)cc2)ccc1OCc1c(C)noc1C,-,-,-,?,-,-
Cc1ccc(S(=O)(=O)N2CN(CC3CCCO3)c3nc4ccccc4nc32)cc1 (stereo not drawn),-,-,-,?,-,?
Cc1cccc(-c2nc(CS(=O)CC(=O)N3CCN(C)CC3)c(C)o2)c1 (stereo not drawn),-,-,-,-,-,-
O=C(Nc1ccccc1)c1ccccc1CCc1ccccc1,-,-,?,-,-,-
CN(CCc1cn[nH]c1)C(=O)C1CCC(=O)N(CC2CCCCC2)C1 (stereo not drawn),-,-,-,-,-,-
COc1ccc(C(c2nnnn2Cc2ccc(F)cc2)N2CCN(c3ccc(OC)cc3)CC2)cc1 (stereo not drawn),-,-,23µM,15µM,-,-
CCc1nc(NC(c2ccccc2)c2ccco2)c2cnn(C)c2n1 (stereo not drawn),.,.,.,.,.,-
CC(=O)c1sc2c(c1C)c(=O)n(-c1ccc(Cl)cc1)c(=O)n2Cc1ccc(Cl)cc1,.,.,8.2µM,8.2µM,.,-
CCC(=O)N(C)C[C@@H]1Oc2cc(Br)ccc2S(=O)(=O)N([C@@H](C)CO)C[C@@H]1C,-,-,-,-,-,-
Cn1nnnc1SCC(=O)NC(=O)Cc1ccccc1,-,-,12µM,6.5µM,-,-
CCCCSCCCNC(=O)C1CCC(CNS(=O)(=O)c2c(C)cc(C)cc2C)CC1 (stereo not drawn),.,.,15µM,18µM,.,?
CCOC(=O)[C@]12CCC=C1N(CCC1=CCCCC1)C(=O)[C@H](CC(=O)NCCc1ccccc1OC)C2,-,-,?,?,-,?
COc1ccc(-n2c(CN3CCN(Cc4ccccc4)CC3)nc3ccc([N+](=O)[O-])cc3c2=O)c(OC)c1,-,-,?,-,-,-
Cc1csc(NC(=O)CSc2ncnc3ccccc23)n1,-89,-,?,?,-,-
COc1ccc(-c2csc3ncnc(Nc4cc(OC)c(OC)c(OC)c4)c23)cc1,.,.,.,.,.,-
Nc1ccc(Sc2ccc([N+](=O)[O-])cc2)cc1,-70,-,?,?,-,?
CCOc1ccc(CNc2ccc3c(c2)ncn3C(C)(C)C)cc1,-,-,?,21µM,-,-
